Results on 56 compounds are retold here after paper PMC4336329 (PLoS ONE, 2015).

Among all 310,000 compounds or so, about 14,000 (4.5%) showed an effect of 50% or more. Effects have a minus sign here. Shown is part of a subset that was picked to be rich in strong results.
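Also: peak tail current of the secondary pulse compared with the same well before compound.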

This assay deals with human ether-à-go-go-related gene (hERG) potassium channel (human, UniProt Q12809). As to the kind of experiment: primary screen, population patch clamp on CHO cells stably expressing hERG; higher = less effect of the substance.
human ether-à-go-go-related gene (hERG) potassium channel, sequence (Q12809 whole entry, looked up): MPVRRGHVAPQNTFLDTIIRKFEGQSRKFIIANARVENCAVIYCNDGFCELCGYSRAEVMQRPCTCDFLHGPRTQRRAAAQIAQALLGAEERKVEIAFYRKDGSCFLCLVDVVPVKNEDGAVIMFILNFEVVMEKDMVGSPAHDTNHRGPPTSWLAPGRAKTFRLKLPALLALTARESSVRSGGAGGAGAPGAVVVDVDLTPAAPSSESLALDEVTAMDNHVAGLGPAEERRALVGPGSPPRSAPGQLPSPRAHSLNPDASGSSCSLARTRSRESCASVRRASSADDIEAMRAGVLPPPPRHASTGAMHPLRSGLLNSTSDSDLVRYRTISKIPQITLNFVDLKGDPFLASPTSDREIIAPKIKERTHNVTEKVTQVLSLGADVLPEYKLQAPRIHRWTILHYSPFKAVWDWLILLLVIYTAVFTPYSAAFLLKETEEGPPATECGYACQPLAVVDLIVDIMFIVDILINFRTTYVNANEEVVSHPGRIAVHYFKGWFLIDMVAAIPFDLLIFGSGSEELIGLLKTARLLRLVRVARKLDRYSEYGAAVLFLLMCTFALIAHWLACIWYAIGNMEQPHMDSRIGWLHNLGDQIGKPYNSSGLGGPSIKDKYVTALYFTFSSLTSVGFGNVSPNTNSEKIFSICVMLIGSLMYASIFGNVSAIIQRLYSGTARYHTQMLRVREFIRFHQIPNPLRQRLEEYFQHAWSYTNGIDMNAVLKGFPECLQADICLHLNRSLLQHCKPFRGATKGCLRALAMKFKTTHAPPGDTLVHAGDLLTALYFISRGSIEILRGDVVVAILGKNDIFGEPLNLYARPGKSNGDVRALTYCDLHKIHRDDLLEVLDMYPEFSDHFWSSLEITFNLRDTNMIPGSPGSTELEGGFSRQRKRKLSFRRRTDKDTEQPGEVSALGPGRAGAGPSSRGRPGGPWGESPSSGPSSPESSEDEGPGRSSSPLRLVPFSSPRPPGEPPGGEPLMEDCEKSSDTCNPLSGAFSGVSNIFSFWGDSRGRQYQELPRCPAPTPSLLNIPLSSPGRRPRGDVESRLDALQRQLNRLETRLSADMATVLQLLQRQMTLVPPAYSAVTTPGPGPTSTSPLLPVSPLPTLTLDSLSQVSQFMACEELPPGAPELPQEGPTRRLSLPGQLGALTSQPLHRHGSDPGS
Take `CCC(CC)C(=O)OCC(=O)Nc1cccc(S(=O)(=O)N(C)c2ccccc2)c1`: the “hERG current change (%, negative = inhibition) at 10uM” value is 14.3%. The result for `Br.COc1c2c(cc3c1OCO3)CCN(C)C2` reads 0.899%.

Regarding `Cc1nnc(NC(=O)C2CCCN(S(=O)(=O)Cc3ccccc3)C2)s1` (centres unmarked), the “hERG current change (%, negative = inhibition) at 10uM” value is on record as -2.64%. In the case of `CC(C)CCNC(=O)c1ccc2c(c1)ncn2C1CCCC1`, the “hERG current change (%, negative = inhibition) at 10uM” value is -54.8%. To `COc1ccc(-c2ccc(-c3noc(-c4ccccc4C)n3)c(OC)n2)cc1` belongs 6.35%. To `O=C(NCCN1CCCCC1)c1ccc(Oc2cc(Cl)cc(Cl)c2)o1` belongs -54.8%.

Take `CN1/C(=C\P(=O)(N(C)C)N(C)C)C(C)(C)c2ccccc21`: the “hERG current change (%, negative = inhibition) at 10uM” value is on record as -6.64%. To `COCCNC(=O)C(=O)NNC(=O)CCc1ccccc1` belongs 8.78%; to `CC(C)(C)C1=C(C#N)C(c2cccnc2)C(C#N)=C(N)O1` (centres unmarked), 4.42%.

Turning to `Cn1c(=O)n(C)c2cc(NC(=O)COc3ccc(F)cc3F)ccc21`, the “hERG current change (%, negative = inhibition) at 10uM” value worked out at -13.6%. The result for `NC(=O)c1sc2cc(C(F)(F)F)cnc2c1-c1ccccc1` reads 15.5%; that for `c1ccc(CN2CCN(Cc3c[nH]c4ccccc34)CC2)cc1`, -30.2%. The result for `OCCC1CN(Cc2nc(-c3ccc(F)cc3)cs2)CCN1CCc1ccccc1` (centres unmarked) reads -80.6%; that for `COCCNC(=O)c1cccc(OC2CCN(Cc3ccccc3OC(F)F)CC2)c1`, 2.5%; that for `CCOC(=O)C1(Cc2ccccc2C(F)(F)F)CCN(C2CCN(C(C)=O)CC2)CC1`, -18.6%. As to `Clc1ccc(CN2CCC(Cc3ccccc3)CC2)cc1`, the “hERG current change (%, negative = inhibition) at 10uM” value is reported as -40.9%. To `C=CCN1C(=O)C2C(C(=O)NCc3ccccc3)C3(C)C=CC2(O3)C1C(=O)NC(C)(C)C` (centres unmarked) belongs 19.5%; to `CN(C(=O)COC(=O)CSc1cc(Cl)ccc1Cl)c1c(N)n(Cc2ccccc2)c(=O)[nH]c1=O`, -0.021%. The result for `CC(C)Cn1c(N)c(C(=O)CSc2nnnn2C)c(=O)n(C)c1=O` reads 4.91%.

`COc1ccc(-c2c[n+]3c(n2-c2c(C)n(C)n(-c4ccccc4)c2=O)CCCCC3)cc1.[Br-]`: the “hERG current change (%, negative = inhibition) at 10uM” value is listed as 4.43%.

For `CCOC(=O)CCN(c1ccccc1)S(=O)(=O)c1ccc(-c2ccc(=O)[nH]n2)s1`, the “hERG current change (%, negative = inhibition) at 10uM” value is listed as -29.3%. `O=C(Nc1ccc2c(c1)OCO2)c1ccc(CN2CCOCC2)cc1`: the “hERG current change (%, negative = inhibition) at 10uM” value was 10.1%. `COc1ccc(CN2CCN(CC(O)Cn3c4ccccc4c4ccccc43)CC2)cc1` (centres unmarked): the “hERG current change (%, negative = inhibition) at 10uM” value is listed as -75.2%.

Take `CCC(=O)NC(NC(=S)Nc1ccc(S(N)(=O)=O)cc1)C(Cl)(Cl)Cl` (centres unmarked): the “hERG current change (%, negative = inhibition) at 10uM” value is recorded as -1.3%. The result for `COc1cc(F)ccc1CN1CCC(n2nccc2NC(=O)C2CCOC2)CC1` (centres unmarked) reads -14.5%. Consider `COc1ccc(S(=O)(=O)O/N=C2\CCSc3ccc(C)cc32)cc1`, for which the “hERG current change (%, negative = inhibition) at 10uM” value is given as 3.61%.

Take `COc1cc(NS(=O)(=O)c2c(C)[nH]c(C)c2C(=O)N2CCCCC2)cc(OC)c1OC`: the “hERG current change (%, negative = inhibition) at 10uM” value was 5.18%.

In the case of `COP(=O)(OC)C(Nc1ccc([N+](=O)[O-])cc1)c1ccccc1` (centres unmarked), the “hERG current change (%, negative = inhibition) at 10uM” value came to -36.1%. To `Nc1c(C(=O)NCCN2CCOCC2)c2nc3ccccc3nc2n1Cc1ccco1` belongs -68.8%; to `O=C(CSc1nnc(-c2ccc(Cl)cc2)n1-c1ccc(Cl)cc1)N/N=C/c1ccco1`, -41.7%.

Take `Cc1oc2cc3c(C(=O)N4CCCCC4)c(C)oc3cc2c1C(=O)N1CCCCC1`: the “hERG current change (%, negative = inhibition) at 10uM” value is recorded as 5.17%. As for `COc1ccc(NC(=O)CN(C)C(=O)c2c(-c3c(F)cccc3Cl)noc2C)cc1`, the “hERG current change (%, negative = inhibition) at 10uM” value is -16.2%. To `Cc1oc2c(O)c(O)ccc2c(=O)c1-c1ccc(Cl)cc1` belongs -11.3%; to `COc1ccc(C(=O)N(Cc2ccccc2)c2ccc(C)cc2)cc1S(=O)(=O)N1CCOCC1`, -67.7%; to `COc1ccc(C(=O)N2CCN(c3c(C)cccc3C)CC2)cc1OC`, -68.8%. To `COc1ccc(N)c2c1C(=O)c1ccccc1C2=O` belongs -10.4%; to `C/C=C(\C)CN1CCC(n2nccc2NC(=O)CCOc2ccccc2)CC1`, -31.5%.

`Cc1cc(NC(=O)CSc2[nH]c(=O)cc(C(F)(F)F)c2C#N)no1`: the “hERG current change (%, negative = inhibition) at 10uM” value is recorded as -2.45%.

For the compound `COc1ccc(CN2CCC(n3nccc3NC(=O)C3CC3)CC2)c(OC)c1OC`, the “hERG current change (%, negative = inhibition) at 10uM” value is reported as -51.4%.

Take `COc1ccc(NC(=S)NN(C)C(=S)Nc2ccc(OC)cc2)cc1`: the “hERG current change (%, negative = inhibition) at 10uM” value is listed as 26.1%. To `COC(=O)c1cc(C(=O)OCC(=O)N(C)C2CCS(=O)(=O)C2)cc([N+](=O)[O-])c1` (centres unmarked) belongs 7.96%; to `NC(=O)CSc1n[nH]c(-c2ccco2)n1`, 24%; to `CCOC(=O)c1cccc(NC(=O)CSc2nnc(COc3ccc(Cl)cc3)o2)c1`, 16.3%.

For `CC(=O)Nc1ccc(N2CCN(c3ccc(F)cc3)CC2)cc1`, the “hERG current change (%, negative = inhibition) at 10uM” value is 18.4%. To `CC(C)c1ccc(O)c(NC(=O)c2cccnc2)c1` belongs 6.07%. To `Cc1cc(Nc2ccc(C)c(C)c2)c2ccccc2n1` belongs -66.9%; to `CC(C)(c1ccccc1)c1ccc(OCCN)cc1.Cl`, -20.2%.

`O=C(c1cnn(-c2ccccc2)c1-n1cccc1)N1CCN(C2CCCCC2)CC1`: the “hERG current change (%, negative = inhibition) at 10uM” value is -67.2%. The result for `Cc1ccccc1NC(=O)CSc1nc(-c2ccccc2)cc(=O)[nH]1` reads 24.9%. Take `O=C(CN1CCN(c2ncccn2)CC1)NCc1ccc2c(c1)OCO2`: the “hERG current change (%, negative = inhibition) at 10uM” value is recorded as 20.4%.

`COc1cccc(CNC(=O)CCCn2nc(C)c3c(C)n(-c4ccccc4)nc3c2=O)c1`: the “hERG current change (%, negative = inhibition) at 10uM” value was -10%. In the case of `Cl.NCCSC1CC(=O)N(Cc2ccc(F)cc2)C1=O` (centres unmarked), the “hERG current change (%, negative = inhibition) at 10uM” value is -20.4%. Consider `CN1CCN(C(=O)c2cc3sccc3n2CC(=O)c2ccccc2)CC1`, for which the “hERG current change (%, negative = inhibition) at 10uM” value is on record as -27.6%. To `O=P(CCN1CCCCC1)(c1ccccc1)c1ccccc1` belongs -5.98%; to `O=C(c1cc(Cl)ccc1Cl)N1CCOCC1`, 8%; to `Cc1c(C=O)cnn1CCC(=O)O`, 4.76%.
